Rows were chosen to be rich in hits. Some 7% of all compounds tested hit in one or more screens of this group.
PI5P4K alpha inh = blocks human PI5P4K alpha kinase activity; P48426; PI5P4Kalpha enzyme, ADP-Glo luminescence, 60 min; hits give low values; max response, %; hit rate 1.2% among 330,000; active = max response of -50% or lower; inconclusive = between -30% and -50%; inactive = -30% or higher; note: value at the top dose of about 77 µM
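Controls without substrate or without enzyme flank wells where PI5P4Kalpha converts substrate using 5 microM ATP (final). Incubation lasts 60 minutes at room temperature; ADP formed is read by ADP-Glo luminescence.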
JMJD2A Tudor inh = blocks the human JMJD2A Tudor domain; AlphaScreen JMJD2A-Tudor / H3K4me3 peptide binding; Potency, µM (highest dose often 114 µM), hits mostly inhibitors; hit rate 4.4% among 390,000; note: nearly all actives have a fitted effect of over 50% in size
PLK1 PBD inh = blocks phosphopeptide binding to human PLK1 polo-box domain | hit rate 2.8% among 360,000 | Potency, µM, most hits filed as inhibitors | P53350 | Plk1 PBD binding of FITC phosphopeptide, fluorescence polarization; note: series mostly up to about 57 µM; nearly all actives have a fitted effect of over 65% in size
BAZ2B inh = blocks human BAZ2B. Q9UIF8. AlphaScreen BAZ2B-H3K14Ac peptide displacement. Potency, µM (highest dose often 114 µM), actives largely listed as inhibitors. hit rate 4.4% among 360,000. AID 504333; note: nearly all actives have a fitted effect of over 60% in size
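Protein-peptide AlphaScreen: BAZ2B 50 nM, b-H3K14Ac 50 nM, 1x PBS pH 7.4 + 0.01% Tween-20. Preincubation 30 min RT; cpd 30 min RT (top 110 uM); beads 20 min RT, light-protected.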
HP1b chromo inh = blocks HP1-beta chromodomain binding to methylated histone tails | AlphaScreen HP1-beta / biotin-H3K9me3 peptide binding | P83916 | hit rate 0.56% among 390,000 | Potency, µM (doses to about 114 µM), most hits filed as inhibitors | AID 540317; note: nearly all actives have a fitted effect of over 70% in size
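HP1-beta protein (50 nM final) preincubated 30 min at room temperature with biotinylated H3(1-18)K9me3 peptide (50 nM) in PBS pH 7.4, 0.01% Tween-20, then compound added for 30 min. AlphaScreen streptavidin donor/nickel chelate acceptor beads (10 ug/mL final), 30 min dark, luminescence read.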
GCN5L2 inh = blocks human GCN5L2 histone acetyltransferase | GCN5L2 HAT assay, ThioGlo1 CoA-SH fluorescence | Potency, µM (top dose mostly 58.9 µM), actives largely listed as inhibitors | hit rate 0.21% among 390,000 | AID 504327
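ThioGlo1-coupled HAT assay: 20nM GCN5L2, 70uM acetyl-CoA, 75uM H3(1-25) peptide, pH 7.5. Fluorescence read at 340/540nm at start and after 20 min at room temperature.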
Of the large screens only hits and unclear results are named; the others gave an inactive call. Unless noted, calls come from the whole dose curve; as a rule, active = well fitted curve in the direction sought with a large enough effect; inconclusive = small, poorly fitted or top-dose-only effect, or another doubt; inactive = no such curve, though single readings can be large; an effect the other way counts as inactive or inconclusive.

O=C(O)Cc1ccc(C(=O)c2ccc(F)cc2)s1	none
CCN(CC)CCn1c2ccccc2c(=O)c2c(O)ccc(O)c21	JMJD2A Tudor inh 45µM, PLK1 PBD inh inconclusive, HP1b chromo inh 40µM (no result: BAZ2B inh, GCN5L2 inh)
O=C(O)Cn1nc(-c2ccccc2)oc1=O	none
O=c1cnc(-c2ccc(Cl)cc2)cn1O	JMJD2A Tudor inh 89µM, BAZ2B inh inconclusive
COc1cccc(/C=N/NC(=S)Nc2cccc(C(=O)O)c2)c1O	PI5P4K alpha inh -60, JMJD2A Tudor inh 16µM (no result: BAZ2B inh)
Cc1ccc(C)n1/N=C1/NC(=O)CS1	PI5P4K alpha inh -52, JMJD2A Tudor inh 79µM, PLK1 PBD inh inconclusive
CN1CCc2c(sc3c2C(=O)NC(c2cccs2)N3)C1 (stereo not drawn)	JMJD2A Tudor inh inconclusive (no result: PI5P4K alpha inh)
Oc1c(C(Nc2ccccn2)c2ccccc2F)ccc2cccnc12 (stereo not drawn)	JMJD2A Tudor inh 14.1µM, BAZ2B inh 20µM (no result: PI5P4K alpha inh, PLK1 PBD inh)
CC(OC(=O)[C@H](C)NC(=O)c1ccccc1Cl)C(=O)NCc1ccc2c(c1)OCO2 (stereo partly drawn)	none
CCc1noc(C)c1C(=O)OC(C)C(=O)Nc1ccc2c(c1)OCO2 (stereo not drawn)	none
CC1CCN(S(=O)(=O)c2ccc(NC(=O)Cc3cccs3)cc2)CC1	JMJD2A Tudor inh 50µM, BAZ2B inh inconclusive (no result: PI5P4K alpha inh)
Cc1cc(NS(=O)(=O)c2ccccc2)cc(Cl)c1O	JMJD2A Tudor inh 89.1µM
CCCC(=O)c1ccc(O)cc1O	none (no result: PI5P4K alpha inh, JMJD2A Tudor inh, PLK1 PBD inh, HP1b chromo inh)
O=C(O)c1ccc2cccnc2c1O	JMJD2A Tudor inh 10µM, BAZ2B inh 25.1µM
O=C(Nc1cccc(C(F)(F)F)c1)Nc1ccc2[nH]c(=O)[nH]c2c1	none
CCN(CC)c1cccc(OCC(=O)N2c3ccccc3CC2C)c1 (stereo not drawn)	JMJD2A Tudor inh inconclusive, BAZ2B inh inconclusive
O=C(c1ccc(Cl)cc1)c1cnc(Nc2ccccc2Cl)s1	none (no result: PI5P4K alpha inh)
O=C(COc1cccc2c1CCN(Cc1ccc(Br)cc1)C2=O)NCc1ccco1	JMJD2A Tudor inh 50µM, BAZ2B inh inconclusive
CC(=O)C1=C(O)C(=O)N(CCCO)C1c1ccccc1 (stereo not drawn)	JMJD2A Tudor inh inconclusive, BAZ2B inh inconclusive (no result: PI5P4K alpha inh)
CNCCOc1ccc(Cl)c(Cl)c1	JMJD2A Tudor inh 3.2µM, HP1b chromo inh inconclusive
CC(C)(CCl)C(=O)Nc1ccnc(-c2ccncc2)n1	none
O=C(NCC(=O)N1CCCCCC1)c1ccc(Cl)cc1	JMJD2A Tudor inh inconclusive, PLK1 PBD inh 6.7µM
Nc1[nH]nc2ncc3cc4ccccc4nc3c12	BAZ2B inh inconclusive
CCN(CC)c1ccc(NC(=O)CN2CCN(S(=O)(=O)c3ccc(C(C)C)cc3)CC2)cc1	JMJD2A Tudor inh 14µM, BAZ2B inh 7.9µM, HP1b chromo inh inconclusive (no result: PI5P4K alpha inh, PLK1 PBD inh)
O=C(C[C@H]1C[C@H](C(=O)N2CCOCC2)[C@@]2(CCC3CCCC3)c3[nH]c4cc(-c5ccco5)ccc4c3CCN2C1=O)NCCN1CCOCC1	HP1b chromo inh inconclusive (no result: BAZ2B inh)
CN(c1ccccc1)S(=O)(=O)c1ccc(C(=O)Nc2nnc(C3=COCCO3)o2)cc1	PLK1 PBD inh inconclusive, BAZ2B inh 79µM
COc1cccc(NC(=O)C(OC(=O)CNC(=O)c2ccccc2)c2ccccc2)c1 (stereo not drawn)	none (no result: PI5P4K alpha inh, PLK1 PBD inh, BAZ2B inh, HP1b chromo inh, GCN5L2 inh)
CCCCCCN1CC(=O)N2[C@@H](Cc3c([nH]c4ccccc34)C2(C)C)C1=O	none
C=CC[n+]1c(-c2ccc(OC)c(OC)c2)csc1NNC(=O)Nc1ccccc1	JMJD2A Tudor inh inconclusive, BAZ2B inh 31.6µM, HP1b chromo inh inconclusive (no result: PI5P4K alpha inh)
CCOC(=O)N1CCC(NC(=O)c2cccs2)CC1	none
CCC(=O)N1CCc2cc(Br)cc(S(=O)(=O)CCC(=O)NCc3ccc(Cl)cc3)c21	none (no result: PI5P4K alpha inh, PLK1 PBD inh)
COc1cccc(C(C)NC(=O)Cc2cccs2)c1 (stereo not drawn)	JMJD2A Tudor inh inconclusive, PLK1 PBD inh 21µM
COc1cc(/C=C2\CCCc3c2nc2ccccc2c3C(=O)O)cc(OC)c1O	JMJD2A Tudor inh inconclusive, PLK1 PBD inh 26.7µM
CN(CCOc1ccccc1)Cc1ccccc1	none (no result: JMJD2A Tudor inh, BAZ2B inh, HP1b chromo inh, GCN5L2 inh)
CCN(CCNC(=O)C1CCN(S(=O)(=O)c2cccc3cccnc23)CC1)c1ccccc1	JMJD2A Tudor inh inconclusive, BAZ2B inh inconclusive
Cc1cccc(C)c1C(O)c1ncc(-c2ccccc2C(F)(F)F)[nH]1 (stereo not drawn)	none (no result: JMJD2A Tudor inh, BAZ2B inh, HP1b chromo inh, GCN5L2 inh)
CCOC(=O)c1c(CN2CCCCC2)oc2ccc(OC)cc12	JMJD2A Tudor inh inconclusive
COc1ccc(NC(=O)c2ccc(C(=O)Nc3ccc(OC)cc3OC)cc2)c(OC)c1	none
COc1ccc(-c2n[nH]c(=S)n2/N=C/C=C/c2ccccc2OC)cc1	JMJD2A Tudor inh 79µM
CC(C)CNC(=O)C1Nc2ccccc2C2C=CCC12 (stereo not drawn)	PI5P4K alpha inh inconclusive, JMJD2A Tudor inh inconclusive, PLK1 PBD inh inconclusive (no result: BAZ2B inh, GCN5L2 inh)
COc1ccc(C)cc1NC(=O)CN1CCN(c2ccccn2)CC1	JMJD2A Tudor inh inconclusive, PLK1 PBD inh 27µM
CC(=O)c1cccc(NC(=O)c2cc(C)nc3c2c(C)nn3-c2cccc(Cl)c2C)c1	none (no result: PI5P4K alpha inh, PLK1 PBD inh)
CCCCOc1ccc(-c2cc3c(=O)n(CC(=O)Nc4ccc(Cl)cc4Cl)ccn3n2)cc1	none (no result: PI5P4K alpha inh, PLK1 PBD inh)
O=[N+]([O-])c1ccccc1NCc1c(O)ccc2ccccc12	JMJD2A Tudor inh 45µM, BAZ2B inh 35µM, HP1b chromo inh inconclusive
